Laboratory results reported in PubChem BioAssay (EPA / NIEHS).
Activity calls are given as the source filed them. How the source made its calls: active means hit-call score of the fitted dose curve at least 0.9, where 1 is the maximum; inactive means score below 0.9.

How the values were obtained:
[1] = ATG_GLI_CIS: Attagene CIS-FACTORIAL HepG2 Assay for human Zinc Finger Protein GLI1 (AID 2282945); details: HepG2, Attagene cis-factorial reporter mRNA, GLI element; actives raise or lower the signal
In short: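 Transiently transfected HepG2 cells report endogenous transcription factor activity via cis-element-driven reporter units. After 24 h compound exposure, reporter mRNA was measured by RT-PCR with capillary electrophoresis; bidirectional fitting against DMSO baseline.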

[2] = ATG_GRE_CIS: Attagene CIS-FACTORIAL HepG2 Assay for human Glucocorticoid Response Elements (GRE) (AID 2282947); details: HepG2 GRE cis-reporter, Attagene multiplex mRNA; actives raise or lower the signal
In short: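 Endogenous transcription factor activity is read through cis-element reporter constructs transiently transfected into HepG2 cells. After 24 h treatment, labelled RT-PCR products are resolved by capillary electrophoresis; DMSO sets baseline for bidirectional curve fitting.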

[3] = ATG_ISRE_CIS: Attagene CIS-FACTORIAL HepG2 Assay for human Interferon Regulatory Factor 1 (IRF1) binding to an Interferon-Stimulated Response Element (ISRE) (AID 2282948); details: HepG2 ISRE cis-reporter (Attagene), mRNA transcription readout; actives raise or lower the signal
In short: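 Transfected HepG2 (multiple reporter transcription units, cis elements) dosed 24 h. RNA → oligo(dT) RT → PCR → 6-FAM primer extension → HpaI → CE. DMSO = negative control/baseline.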

[4] = ATG_M_32_CIS: Attagene CIS-FACTORIAL HepG2 Assay for M32 Transcription Factor (Internal Marker) (AID 2282949); details: HepG2 Attagene cis-factorial M32 reporter, mRNA; actives raise or lower the signal;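 further: background control marker of the multiplexed CIS panel rather than a real target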
In short: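 Internal background marker read-out: RT-PCR/capillary electrophoresis fluorescence of reporter transcripts from transiently transfected HepG2 cells after 24 h chemical exposure. Activity fitted bidirectionally relative to DMSO negative control.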

[5] = ATG_M_06_CIS: Attagene CIS-FACTORIAL HepG2 Assay for M06 Transcription Factor (Internal Marker) (AID 2282950); details: HepG2 Attagene CIS-FACTORIAL M06 internal marker reporter; actives raise or lower the signal
In short: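 HepG2 cells transiently transfected with cis-regulated multiple reporter transcription units were exposed to chemical for 24 h; reporter mRNA was quantified by RT-PCR, 6-FAM primer labelling, HpaI digestion and capillary electrophoresis, fitted bidirectionally against DMSO.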

[6] = target: Hypoxia-inducible factor 1-alpha (Homo sapiens) (UniProt Q16665); assay: ATG_HIF1a_CIS: Attagene CIS-FACTORIAL HepG2 Assay for human Hypoxia Inducible Factor 1 (HIF1A) (AID 2282951); details: HepG2 Attagene cis-factorial HIF1a reporter transcription; actives raise or lower the signal
In short: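 RT-PCR/capillary electrophoresis fluorescence readout of reporter transcripts from endogenous-TF-driven cis elements in transfected HepG2 cells, 24 h exposure; activity fitted in both directions against DMSO controls.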

[7] = target: Hepatocyte nuclear factor 6 (Homo sapiens) (UniProt Q9UBC0); assay: ATG_HNF6_CIS: Attagene CIS-FACTORIAL HepG2 Assay for human Hepatocyte Nuclear Factor 6 (HNF6) (AID 2282952); details: HepG2 Attagene cis-factorial HNF6 reporter transcription; actives raise or lower the signal
In short: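 HepG2 cells transiently transfected with cis-element-driven multiple reporter transcription units, dosed 24 h; reporter mRNA quantified by RT-PCR, FAM primer extension, HpaI digestion and capillary electrophoresis; bidirectional fit versus DMSO baseline.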

[8] = target: Heat shock factor protein 1 (Homo sapiens) (UniProt Q00613); assay: ATG_HSE_CIS: Attagene CIS-FACTORIAL HepG2 Assay for human Heat Shock Transcription Factor 1 (HSE) (AID 2282953); details: HepG2 HSE cis-reporter, Attagene RNA transcription; actives raise or lower the signal
In short: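 HepG2 cells transiently transfected with multiple reporter transcription units under cis-regulatory promoter control, measuring endogenous transcription factor activity. After 24 h chemical exposure, reporter mRNA quantified by RT-PCR, fluorescent labelling, HpaI digestion and capillary electrophoresis; bidirectional fit versus DMSO.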

[9] = ATG_PBREM_CIS: Attagene CIS-FACTORIAL HepG2 Assay for human Phenobarbital-responsive Enhancer Module (PBREM) (AID 2282955); details: HepG2 PBREM cis-reporter, Attagene multiplexed transcription; actives raise or lower the signal
In short: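 Reporter mRNA read by RT-PCR, 6-FAM primer extension, HpaI digestion and capillary electrophoresis. Transfected HepG2 cells, 24 h compound exposure. Gain or loss of signal fitted bidirectionally relative to DMSO baseline.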

[10] = target: Paired box protein Pax-6 (Homo sapiens) (UniProt P26367); assay: ATG_Pax6_CIS: Attagene CIS-FACTORIAL HepG2 Assay for human Paired Box 6 (PAX6) (AID 2282956); details: HepG2 CIS-FACTORIAL PAX6 reporter transcription, RNA readout; actives raise or lower the signal
In short: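 Transient MRTU transfection of HepG2 → compound exposure 24 h → TriZol RNA, oligo(dT) RT → PCR, 6-FAM primer extension, HpaI cut → capillary electrophoresis; activity fitted both directions against DMSO.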

[11] = ATG_PXRE_CIS: Attagene CIS-FACTORIAL HepG2 Assay for human Pregnane X Receptor Element (PXRE) (AID 2282957); details: HepG2 Attagene CIS-FACTORIAL PXRE reporter, mRNA; actives raise or lower the signal
In short: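 HepG2 cells transiently transfected with cis-regulated multiple reporter transcription units; endogenous factor activity measured as reporter mRNA 24 h after dosing. RT-PCR, fluorescent primer extension, HpaI digestion, capillary electrophoresis; bidirectional fit versus DMSO baseline.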

[12] = ATG_PPRE_CIS: Attagene CIS-FACTORIAL HepG2 Assay for human Peroxisome Proliferator-activated Response Element (PPRE) (AID 2282958); details: HepG2 PPRE cis-element reporter, Attagene transcription factor profiling; actives raise or lower the signal
In short: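 Read-out: fluorescent reporter mRNA fragments resolved by capillary electrophoresis after RT-PCR. HepG2 cells carried transiently transfected PPRE-driven cis reporter constructs and were dosed for 24 h; gain or loss of signal fitted relative to DMSO.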

[13] = ATG_RORE_CIS: Attagene CIS-FACTORIAL HepG2 Assay for human RAR-related Orphan Receptor Element (RORE) (AID 2282959); details: HepG2 Attagene cis-factorial RORE reporter, mRNA; actives raise or lower the signal
In short: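 Readout: fluorescent reporter mRNA by RT-PCR plus capillary electrophoresis, 24 h after dosing transfected HepG2 cells. Endogenous transcription factor activity on a cis promoter element is measured. Gain or loss of signal fitted against DMSO.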

[14] = ATG_Sox_CIS: Attagene CIS-FACTORIAL HepG2 Assay for human SRY-box transcription factor (SOX) (AID 2282960); details: HepG2 Attagene cis-factorial SOX reporter, mRNA; actives raise or lower the signal
In short: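 Read-out: fluorescent RT-PCR products of SOX1-linked reporter transcripts resolved by capillary electrophoresis, fitted bidirectionally against DMSO. Transiently transfected HepG2 cells, 24 h after chemical exposure, endogenous transcription factor activity.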

[15] = ATG_SREBP_CIS: Attagene CIS-FACTORIAL HepG2 Assay for human Sterol Regulatory Element Binding (SREBP) (AID 2282962); details: HepG2 Attagene cis-factorial SREBP reporter, mRNA; actives raise or lower the signal
In short: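 Transfected HepG2 (cis-regulated reporter library, endogenous TFs) → compound 24 h → total RNA → oligo(dT) RT → reporter-specific PCR → FAM primer extension, HpaI cut → CE fluorescence. Fit bidirectional vs DMSO.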

[16] = target: Signal transducer and activator of transcription 3 (Homo sapiens) (UniProt P40763); assay: ATG_STAT3_CIS: Attagene CIS-FACTORIAL HepG2 Assay for human Signal Transducer and Activator of Transcription 3 (STAT3) (AID 2282963); details: HepG2, Attagene cis-factorial STAT3 reporter transcription; actives raise or lower the signal
In short: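 Values derive from bidirectional fits relative to DMSO of reporter mRNA levels, measured by RT-PCR with capillary electrophoresis, in HepG2 cells carrying transiently transfected cis-regulated reporter units and exposed 24 h.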

[17] = ATG_TA_CIS: Attagene CIS-FACTORIAL HepG2 Assay for human TA Basal Promoter (AID 2282964); details: HepG2 Attagene CIS-factorial TA basal promoter reporter; actives raise or lower the signal
In short: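 HepG2 cells transiently transfected with multiplexed cis-promoter reporter units, dosed 24 h. Reporter mRNA measured by RT-PCR, 6-FAM labelling, HpaI digestion and capillary electrophoresis; bidirectional fit versus DMSO baseline, serving as background control.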

[18] = ATG_MRE_CIS: Attagene CIS-FACTORIAL HepG2 Assay for human Metal Responsive Element (MRE) (AID 2282954); details: HepG2 MRE cis-reporter transcription, Attagene multiplex; actives raise or lower the signal
In short: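 Fluorescent reporter fragments separated by capillary electrophoresis give mRNA induction for the MRE unit after 24 h treatment of transfected HepG2 cells. Endogenous transcription-factor activity is read; DMSO serves as negative control and baseline.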

[19] = target: Transcription factor Sp1 (Homo sapiens) (UniProt P08047); assay: ATG_Sp1_CIS: Attagene CIS-FACTORIAL HepG2 Assay for human Specificity Protein 1 (Sp1) (AID 2282961); details: HepG2 Sp1 cis-reporter transcription, actives raise or lower the signal
In short: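 Read-out: fluorescence of 6-FAM-labeled, HpaI-digested RT-PCR products separated by capillary electrophoresis. HepG2 cells carried transfected cis-element reporter units and were exposed to chemicals for 24 h; gain or loss of signal fitted relative to DMSO.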

Measured: AC50

Sequence of Heat shock factor protein 1 (Homo sapiens) (Q00613 whole entry, looked up): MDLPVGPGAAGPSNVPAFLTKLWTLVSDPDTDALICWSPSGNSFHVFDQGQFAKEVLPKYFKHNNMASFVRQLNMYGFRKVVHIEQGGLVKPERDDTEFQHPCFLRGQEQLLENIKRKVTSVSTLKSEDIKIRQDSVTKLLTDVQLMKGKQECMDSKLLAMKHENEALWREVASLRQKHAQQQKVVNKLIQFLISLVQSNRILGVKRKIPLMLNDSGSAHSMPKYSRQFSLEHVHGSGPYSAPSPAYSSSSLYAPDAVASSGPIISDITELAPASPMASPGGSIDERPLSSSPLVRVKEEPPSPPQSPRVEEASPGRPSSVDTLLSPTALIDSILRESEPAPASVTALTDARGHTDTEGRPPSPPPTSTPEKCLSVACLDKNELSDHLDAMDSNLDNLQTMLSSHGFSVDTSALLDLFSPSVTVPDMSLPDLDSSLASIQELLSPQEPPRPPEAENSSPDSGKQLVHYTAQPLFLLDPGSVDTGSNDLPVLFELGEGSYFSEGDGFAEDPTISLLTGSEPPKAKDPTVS
Sequence of Signal transducer and activator of transcription 3 (Homo sapiens) (P40763 whole entry, looked up): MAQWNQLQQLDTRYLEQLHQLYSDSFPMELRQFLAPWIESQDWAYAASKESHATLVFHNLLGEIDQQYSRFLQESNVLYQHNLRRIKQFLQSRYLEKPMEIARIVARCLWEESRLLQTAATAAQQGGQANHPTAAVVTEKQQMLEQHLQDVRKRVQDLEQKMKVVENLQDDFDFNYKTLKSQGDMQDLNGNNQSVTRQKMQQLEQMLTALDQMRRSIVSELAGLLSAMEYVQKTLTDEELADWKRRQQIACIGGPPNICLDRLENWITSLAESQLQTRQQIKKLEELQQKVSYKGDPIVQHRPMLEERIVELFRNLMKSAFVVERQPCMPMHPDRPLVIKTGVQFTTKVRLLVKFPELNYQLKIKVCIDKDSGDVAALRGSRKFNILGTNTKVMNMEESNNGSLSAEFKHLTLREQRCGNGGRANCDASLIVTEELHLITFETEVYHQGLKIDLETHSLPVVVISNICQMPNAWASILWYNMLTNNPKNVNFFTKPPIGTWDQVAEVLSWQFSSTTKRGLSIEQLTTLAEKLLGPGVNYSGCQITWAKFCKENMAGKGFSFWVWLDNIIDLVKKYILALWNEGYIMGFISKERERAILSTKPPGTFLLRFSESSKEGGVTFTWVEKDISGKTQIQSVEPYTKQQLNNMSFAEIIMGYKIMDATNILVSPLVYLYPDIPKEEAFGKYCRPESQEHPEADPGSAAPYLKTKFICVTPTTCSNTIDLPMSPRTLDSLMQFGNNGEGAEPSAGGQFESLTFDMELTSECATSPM
Sequence of Paired box protein Pax-6 (Homo sapiens) (P26367 whole entry, looked up): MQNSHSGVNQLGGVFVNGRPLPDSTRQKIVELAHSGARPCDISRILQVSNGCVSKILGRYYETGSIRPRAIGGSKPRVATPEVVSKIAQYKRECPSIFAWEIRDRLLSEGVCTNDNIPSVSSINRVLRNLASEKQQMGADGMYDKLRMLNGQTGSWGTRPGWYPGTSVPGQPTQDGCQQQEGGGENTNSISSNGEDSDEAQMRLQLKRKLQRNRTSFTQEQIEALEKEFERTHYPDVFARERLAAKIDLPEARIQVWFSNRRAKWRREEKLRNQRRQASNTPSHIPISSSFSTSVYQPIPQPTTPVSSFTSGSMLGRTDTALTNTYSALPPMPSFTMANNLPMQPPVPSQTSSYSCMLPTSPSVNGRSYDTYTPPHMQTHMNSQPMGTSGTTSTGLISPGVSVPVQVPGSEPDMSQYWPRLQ
Sequence of Hypoxia-inducible factor 1-alpha (Homo sapiens) (Q16665 whole entry, looked up): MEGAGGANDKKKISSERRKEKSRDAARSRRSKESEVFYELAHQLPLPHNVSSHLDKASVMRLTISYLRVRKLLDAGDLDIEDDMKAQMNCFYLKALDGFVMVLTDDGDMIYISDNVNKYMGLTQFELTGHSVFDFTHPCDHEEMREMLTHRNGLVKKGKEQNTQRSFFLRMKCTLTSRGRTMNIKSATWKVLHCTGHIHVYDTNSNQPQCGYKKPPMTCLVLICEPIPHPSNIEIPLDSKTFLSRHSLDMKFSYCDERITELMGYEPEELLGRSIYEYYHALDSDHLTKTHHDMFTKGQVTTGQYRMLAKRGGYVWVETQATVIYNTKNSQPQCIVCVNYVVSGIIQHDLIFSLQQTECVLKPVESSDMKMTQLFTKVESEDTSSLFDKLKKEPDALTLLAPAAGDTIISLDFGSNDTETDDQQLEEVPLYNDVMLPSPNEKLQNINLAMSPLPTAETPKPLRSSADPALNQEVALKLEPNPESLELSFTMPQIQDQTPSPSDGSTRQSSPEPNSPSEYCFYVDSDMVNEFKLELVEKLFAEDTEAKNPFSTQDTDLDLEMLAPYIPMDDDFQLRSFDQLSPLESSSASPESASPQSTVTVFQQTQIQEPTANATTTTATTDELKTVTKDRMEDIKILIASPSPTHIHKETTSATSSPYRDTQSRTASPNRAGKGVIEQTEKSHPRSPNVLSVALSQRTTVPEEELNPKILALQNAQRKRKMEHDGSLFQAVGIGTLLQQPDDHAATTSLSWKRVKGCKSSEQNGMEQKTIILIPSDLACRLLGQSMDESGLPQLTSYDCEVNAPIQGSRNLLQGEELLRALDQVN
Sequence of Transcription factor Sp1 (Homo sapiens) (P08047 whole entry, looked up): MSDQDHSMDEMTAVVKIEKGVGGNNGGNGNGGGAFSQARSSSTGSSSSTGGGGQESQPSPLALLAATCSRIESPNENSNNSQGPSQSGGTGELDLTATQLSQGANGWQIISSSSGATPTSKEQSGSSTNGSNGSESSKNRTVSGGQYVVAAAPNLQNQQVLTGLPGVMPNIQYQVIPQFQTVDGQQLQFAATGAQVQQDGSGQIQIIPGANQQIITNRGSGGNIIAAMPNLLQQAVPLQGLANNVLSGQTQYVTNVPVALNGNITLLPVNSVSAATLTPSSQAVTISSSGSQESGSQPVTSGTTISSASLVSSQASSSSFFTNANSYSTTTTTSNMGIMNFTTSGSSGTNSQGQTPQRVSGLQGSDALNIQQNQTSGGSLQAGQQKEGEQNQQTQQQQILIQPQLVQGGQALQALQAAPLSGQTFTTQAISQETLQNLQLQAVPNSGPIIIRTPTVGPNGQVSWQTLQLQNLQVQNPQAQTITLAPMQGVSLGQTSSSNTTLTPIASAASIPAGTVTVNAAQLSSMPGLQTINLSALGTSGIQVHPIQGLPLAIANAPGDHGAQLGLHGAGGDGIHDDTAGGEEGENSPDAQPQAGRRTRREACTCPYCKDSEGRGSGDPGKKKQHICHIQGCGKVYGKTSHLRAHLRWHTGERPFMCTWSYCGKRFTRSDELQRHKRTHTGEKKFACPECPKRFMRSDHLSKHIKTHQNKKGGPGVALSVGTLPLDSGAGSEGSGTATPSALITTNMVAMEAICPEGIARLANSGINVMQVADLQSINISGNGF
Sequence of Hepatocyte nuclear factor 6 (Homo sapiens) (Q9UBC0 whole entry, looked up): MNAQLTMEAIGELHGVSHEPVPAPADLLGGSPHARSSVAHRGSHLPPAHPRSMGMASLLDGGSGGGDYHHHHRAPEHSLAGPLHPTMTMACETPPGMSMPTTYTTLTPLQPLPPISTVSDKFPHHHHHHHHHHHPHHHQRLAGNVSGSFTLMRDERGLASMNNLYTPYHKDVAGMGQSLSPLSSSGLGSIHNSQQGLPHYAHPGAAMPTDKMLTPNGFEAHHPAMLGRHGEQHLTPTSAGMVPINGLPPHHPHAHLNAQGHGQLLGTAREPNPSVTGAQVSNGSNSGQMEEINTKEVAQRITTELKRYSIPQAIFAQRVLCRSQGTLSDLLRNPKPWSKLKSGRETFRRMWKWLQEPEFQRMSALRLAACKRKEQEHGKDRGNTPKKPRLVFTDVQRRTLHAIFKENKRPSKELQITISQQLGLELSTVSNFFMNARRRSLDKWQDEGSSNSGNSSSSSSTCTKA

Cc1ccc(C)c(O)c1C
not listed: [18] | [19]
inactive: all other assays above

CCCCCCCCCCC
not listed: [7] | [12]
inactive: all other assays above

COc1ccc2c(c1)c(CC(=O)O)c(C)n2C(=O)c1ccc(Cl)cc1
active: [12] 12.5 µM
not listed: [7] | [18] | [19]
inactive: all other assays above

CC(=O)OC/C=C(\C)CCC=C(C)C
active: [11] 48.3 µM
not listed: [7] | [18]
inactive: all other assays above
